Screens (PubChem)
Compounds with a hit are over-represented: about 0.82% of the library has one in this group of screens.
GPT2 inh = GPT2 alanine aminotransferase inhibition; Q8TD30; Recombinant GPT2, coupled pyruvate oxidase/HRP Amplex Red fluorescence; Potency, µM (series often up to 57.7 µM), hits mostly inhibitors; 0.25% of 100,000 active; also: nearly all actives have a fitted effect of over 60% in size
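Fluorescence read-out: pyruvate from GPT2 turnover coupled to pyruvate oxidase, HRP and Amplex Red (0.2mM ThPP, 0.2U/mL PO and HRP, 50uM Amplex final). Substrates 250uM a-KG, 2mM L-alanine; enzyme 10ng/uL; 30 min RT.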
IP6K1 inhibitor = blocks human inositol hexakisphosphate kinase 1 | Q92551 | IP6K1 kinase, ADP-Glo luminescence, 2 h; hits give low values | activity change, % (series mostly up to about 58 µM) | 0.81% of 140,000 active; in the data active = activity change below about -25%
Target sequence (Q92551 whole entry, looked up): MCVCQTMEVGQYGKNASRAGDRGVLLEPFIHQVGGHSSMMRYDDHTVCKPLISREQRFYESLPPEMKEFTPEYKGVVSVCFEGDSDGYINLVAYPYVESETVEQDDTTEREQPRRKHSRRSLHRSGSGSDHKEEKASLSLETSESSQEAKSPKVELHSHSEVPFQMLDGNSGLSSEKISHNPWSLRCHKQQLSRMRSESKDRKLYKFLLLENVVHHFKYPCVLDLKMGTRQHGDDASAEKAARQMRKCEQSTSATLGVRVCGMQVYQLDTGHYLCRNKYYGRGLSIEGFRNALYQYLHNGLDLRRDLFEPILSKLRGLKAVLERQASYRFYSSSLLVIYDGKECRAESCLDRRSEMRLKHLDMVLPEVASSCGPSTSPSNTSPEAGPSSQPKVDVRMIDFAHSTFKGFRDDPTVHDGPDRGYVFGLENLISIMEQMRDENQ
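ADP-Glo luminescence measures ADP made by human IP6K1 during a 2 h RT reaction with ATP/IP6 (mix at 1.3 mM/130 uM); top library doses 57.5 and 19.1 uM final.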
IP6K1 conf = human IP6K1 inhibition, confirmatory; 13% of 1,200 active; shares compounds with IP6K1 inhibitor; Potency, µM (titrated, usually from 49 µM), usual class: inhibitors; AID 1645852; recombinant IP6K1 kinase, ADP-Glo luminescence, 2 h; also: nearly all actives have a fitted effect of over 65% in size
A number is an active result; i = inactive; ? = inconclusive; nt = no result given; [ ] = dose if it differs, or a comment. Unless noted, calls follow the shape of the dose curve; as a rule, active = well fitted curve in the direction sought with a large enough effect; inconclusive = small, poorly fitted or top-dose-only effect, or another doubt; inactive = no such curve, though single readings can be large; an effect the other way counts as inactive or inconclusive.

SMILES	GPT2 inh	IP6K1 inhibitor	IP6K1 conf
CCN1CCC2(CCC1=O)CN(Cc1noc(CC(C)C)n1)CCN2C (configuration not stated)	i	i	nt
CCOC(=O)c1cccc(NC(=O)N2CC[C@@H](CC(=O)Nc3nccs3)[C@@H](CC)C2)c1	i	-35	?
Cc1cccn2cc(-c3cccc(NS(=O)(=O)c4ccc(Cl)c(Cl)c4)c3)nc12	nt	i	nt
Cc1ccccc1NC(=O)N1CCC(CCNC(=O)Cc2ccccc2F)CC1	i	i	nt
CCN(CC)CCn1c(-c2ccccc2)csc1=Nc1ccccc1	nt	i	nt
Cc1cc(SCc2sc(-c3ccc(C(F)(F)F)cc3)nc2C)ccc1OCC(=O)O	i	-29	10µM
CCOc1ccc2oc(=O)cc(CN3CCN(C(=O)c4cccc(Cl)c4)CC3)c2c1	nt	-29	i
O=C(O)CCC(=O)NC1CC2(CCN(Cc3ccncc3)CC2)c2ccccc21 (configuration not stated)	i	i	nt
CCC(=O)NCc1cc2c(nc1OC)CN(C1CCCC1)C2=O	i[11.5 µM]	-33	i
O=C(NCc1cccc(C(F)(F)F)c1)C1CCCN(Cc2cccc(-c3cccs3)c2)C1 (configuration not stated)	nt	i	nt
COCC(=O)Nc1ccc([C@H]2OCC(=O)N(Cc3scnc3C)[C@@H]2CO)cc1	i	i	nt
COc1ccc(-c2nc3cc(C)ccn3c2NC(=O)c2ccc(F)cc2)cc1	nt	-32	?
O=C(Nc1ccc([C@@H](O)[C@H]2COCC(=O)N2CC2CCCCC2)cc1)C1CCC1	i	i	nt
CCC(C)(C)C(=O)NCc1cc2c(nc1OC)CN(C1CCCC1)C2=O	?	-30	i
O=Cc1cccc(-c2ccccc2F)c1	i	-29	?
Cc1nc2cc(-c3cccc(F)c3)nn2c(C)c1CCC(=O)NCCc1ccccc1	nt	i	nt
COc1cc(C(C)C)c(Oc2cnc(N)nc2N)cc1I	i	-29.1	?
Cc1ccc(-c2noc(-c3ccc(N4CCC(C)CC4)c([N+](=O)[O-])c3)n2)cc1	nt	i	nt
CNC(=O)c1cc(C2CC2)nc2c1c(C1CCCN(C(=O)c3ccccc3C)C1)nn2C (configuration not stated)	nt	i	nt
COc1ccc(-c2ccc(C(=O)N3CCC(NC(=O)c4ccccc4F)C3)cc2)nn1 (configuration not stated)	nt	i	nt
COc1ccc(NC(=O)c2ccc3c(SCC(=O)O)c4c(nc3c2)CCCC4)c(OC)c1	nt	-26	i
COc1ccc(OC)c(CNS(=O)(=O)c2cc(-c3onc(C)c3C)ccc2C)c1	nt	-46.1	i
CCCCc1ccc(NC(=O)CN2C(=O)NC(c3ccccc3OCC)C3=C2COC3=O)cc1 (configuration not stated)	i	i	nt
COc1ccccc1Oc1c(CCC(=O)NCC2CCCO2)c(C)nn1-c1ccc(F)cc1 (configuration not stated)	i	i	nt
O=C(C1CCN(c2nccc(Nc3ccccc3Cl)n2)CC1)N1CCOCC1	i	i	nt
SMILES	GPT2 inh	IP6K1 inhibitor	IP6K1 conf
COc1cccc([C@@H]2CN(C(=O)c3cnn(C)c3)C[C@H]2C(=O)O)c1	i[11.5 µM]	i	nt
COc1ccc(Nc2ccc3nnc(-c4ccc(C)cn4)n3n2)cc1	i	i	nt
O=C(Nc1ccc(Cl)cc1)N1CCCN(c2ccc3nnc(-c4ccccc4)n3n2)CC1	nt	i	nt
O=C(c1ccccc1F)N1CCN(C(=O)c2nnn3c2COC(c2ccccc2)C3)CC1 (configuration not stated)	i	i	nt
Cn1nc(C(=O)NCCc2ccc(Cl)cc2)c2c1-c1ccccc1SC2	nt	i	nt
CC(C)[C@H](CO)Nc1nc(Nc2ccc(C(=O)O)c(Cl)c2)c2ncn(C(C)C)c2n1	i	i	i
CC(C(=O)O)N1CC2(CCC1=O)CCN(C(=O)N1CCCC1)CC2 (configuration not stated)	i	i	nt
O=C(NCCNC(=O)c1cccc(-c2ccsc2)c1)c1ccc(C(F)(F)F)cc1	i	i	nt
COc1cc(OC)c(NC(=O)CN2C(=O)NC3(CCOCC3)C2=O)cc1Cl	i	i	nt
O=C(c1ccco1)N1CCC(Cc2nc(C3CCOCC3)no2)CC1	i	i	nt
CC(C)Cn1c(=O)c2ccccc2n2c(CCC(=O)NCc3ccc(Cl)cc3)nnc12	nt	-28	i
CCn1c2ccccc2c2cc(CN3CCN(Cc4ccc(OC)c(OC)c4)CC3)ccc21	nt	i	nt
COc1ccc(NC(=O)C2CCCN(S(=O)(=O)c3ccc4[nH]c(=O)ccc4c3)C2)cc1OC (configuration not stated)	nt	i	nt
COc1ccccc1-c1cccc(CN2CCCC(C(=O)N3CCN(Cc4ccccc4)CC3)C2)c1 (configuration not stated)	i	i	nt
O=Cc1cccc(-c2cccc(C(F)(F)F)c2)c1	i	-36	?
O=C(NC[C@H](O)CO)c1ccncc1Nc1ccc(I)cc1F	i	nt	i
COc1ccc(S(=O)(=O)Nc2nnc(CC(C)C)s2)cc1	i	i	nt
Oc1ccc(Cl)cc1Cc1cc(Cl)ccc1O	i	i	nt
CCCCOc1ccc(S(=O)(=O)n2nc(C)c(S(=O)(=O)N3CCC(C)CC3)c2C)cc1	nt	-26	i
CCOCCNc1ncnc2c1CN(C1CCCNCC1)C(=O)CN2C (configuration not stated)	i	-28.2	i
CCN1CCN(Cc2nc3cc(NC(=O)c4ccccc4[N+](=O)[O-])ccc3n2CC)CC1	nt	i	nt
Cc1ccc(CN2C(=O)NC3(CCCN(C(=O)c4cc(Cl)ccc4F)C3)C2=O)cc1 (configuration not stated)	i	i	nt
O=C(NCc1cccc(Cl)c1)c1ccc2nc(N3CCCCC3)sc2c1	nt	i	nt
CCOC(=O)N1CCN(Cc2nc3cc(NC(=O)c4ccccc4Cl)ccc3n2C(C)C)CC1	nt	-25	i
Cc1cc(NC(=O)c2cc(-c3cccc(Cl)c3)on2)nn1Cc1ccc(Cl)cc1	nt	i	nt
SMILES	GPT2 inh	IP6K1 inhibitor	IP6K1 conf
COc1cc2ncnc(Nc3cccc(I)c3)c2cc1OC	i	-32.9	11.6µM
Cc1ccccc1C(=O)N1CCN(Cc2ccccc2-c2cccnc2)CC1	i	i	nt
COc1ccc(-c2c(C(=O)NCC(C)C)nc3sccn23)cc1	i	i	nt
O=C(O)CCn1ncc2cc(OCC3CCN(C(=O)Oc4ccccc4)CC3)ccc21	i	i	nt
COc1ccc(-c2cccc(C(=O)N3CCCC3)c2)nn1	nt	i	nt
CN(Cc1cc2n(n1)CCCNC2)Cc1nc(-c2ccccc2)cs1	i	i	nt
COc1ccc(OC)c(CN2CCCn3nc(C)c(-c4ccccc4OCc4ccccc4)c32)c1	i	i	nt
CC(=O)NC1CCN(c2nccc(Nc3ccccc3Cl)n2)CC1	i	i	nt
O=C(NCC1CC1)c1ccc2nnc(-c3ccc(C(F)(F)F)cc3)n2c1	?	i	nt
C[C@@H]1CN(C(=O)c2scc3c2CCCC3)C[C@@]1(O)C1CC1	i	i	nt
Cc1ccc(CNC(=O)CCCc2nnc3n(CC(C)C)c(=O)c4sccc4n23)cc1	nt	i	nt
O=C(CS)Nc1ccccc1	i	-27.0	?
COc1ccccc1Oc1c(CCC(=O)NCc2ccccc2)c(C)nn1-c1ccc(F)cc1	i	i	nt
N=c1c2c(-c3ccccc3)cn(Cc3ccccc3)c2ncn1CCCO	nt	nt	i
C#Cc1cccc(Nc2ncnc3cc(OCCOC)c(OCCO)cc23)c1	i	nt	nt
C=CCn1c(=O)c2c(nc(-c3ccc(S(=O)(=O)O)cc3)n2C)n(C)c1=O	i	nt	nt
CNC(=O)c1cc(C2CC2)nc2onc(C3CCN(C(=O)c4ccc(Cl)nc4)CC3)c12	nt	i	nt
CC1(Cc2ccc3c(c2)OCO3)CCCN(C(=O)c2ccc3ncsc3c2)C1 (configuration not stated)	i	i	nt
